# Source: PubChem BioAssay
# In the library only some 3.1% were active in any assay of this set; here they are far more common.
# Rin1 Abl inh – inhibitors of Rin1-Abl protein binding, primary screen, biochemical, TR-FRET. Tyrosine-protein kinase ABL1 (Homo sapiens) + Ras and Rab interactor 1 (Homo sapiens), …. inhibition, % at 7.35 µM. 360,000 compounds, 0.4% hits. AID 588664, 2011; in the data active means inhibition above about 5%, passing the limit was not always enough
# PAFAH1B2 inh – PAFAH1B2 enzyme inhibitors, primary screen, biochemical, fluorescence polarization, human. Platelet-activating factor acetylhydrolase IB subunit alpha2 (Homo sapiens), P68402. recombinant PAFAH1B2, FP-rhodamine activity probe. inhibition, % at 3.39 µM. 340,000 compounds, 1.2% hits;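 active means inhibition above the mean of all tested compounds plus 3 SD, cut at about 24% in these data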;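 further: 0% = enzyme with DMSO and 100% = wells lacking PAFAH1B2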
# PAFAH1B3 inh – PAFAH1B3 enzyme inhibitors, primary screen, biochemical, fluorescence polarization, human; inhibition, % at 3.39 µM; 340,000 compounds, 0.28% hits; recombinant PAFAH1B3, FP-rhodamine probe;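 active means inhibition above the screen-wide average of all tested compounds plus 3 SD, cut at about 25% in these data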;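 further: 0% = enzyme with DMSO only and 100% = wells lacking PAFAH1B3 protein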
# PAFAH2 FP inh – PAFAH2 enzyme inhibitors, primary screen, biochemical, fluorescence polarization, human. recombinant PAFAH2, FP-rhodamine activity probe. inhibition, % at 3.39 µM. 340,000 compounds, 0.99% hits. AID 492956, 2010;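 active means inhibition above the mean over all tested compounds plus 3 SD, cut at about 30% in these data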;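 further: inhibitors block probe labeling of enzyme so polarization drops; 0% = enzyme with DMSO and 100% = wells lacking PAFAH2 protein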
# E coli Lon inh – inhibitors of E. coli Lon protease, primary screen, biochemical, fluorescence polarization. P0A9M0. purified E. coli Lon protease. inhibition, % at 7.94 µM. 360,000 compounds, 0.42% hits. AID 602123, 2011; in the data active means inhibition above about 13%, passing the limit was not always enough;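 further: 0% = enzyme with probe and DMSO and 100% = no enzyme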
# pPAFAH FP inh – pPAFAH enzyme inhibitors, primary screen, biochemical, fluorescence polarization, human; Platelet-activating factor acetylhydrolase (Homo sapiens), Q13093; recombinant pPAFAH, FP-rhodamine probe fluorescence polarization; inhibition, % at 3.39 µM; 330,000 compounds, 1.5% hits; AID 463082, 2010;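 active means inhibition above the mean inhibition across the screen plus 3 SD, cut at about 25% in these data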;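 further: inhibitors block binding of the rhodamine activity-based probe so polarization drops; 0% = enzyme with DMSO and 100% = wells lacking pPAFAH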
# The depositor's hits bear a star; . = not tested or not shown.
SMILES,Rin1 Abl inh,PAFAH1B2 inh,PAFAH1B3 inh,PAFAH2 FP inh,E coli Lon inh,pPAFAH FP inh
COc1ccc(NS(=O)(=O)c2cccc(C(=O)OCC(=O)N3CCN(c4ccc(OC)cc4)CC3)c2)cc1,2,8,10,0,4,28*
COCc1nnc(NC(=O)C23CC4CC(CC(C4)C2)C3)s1,1,19,2,1,-22,.
O=C(c1ccccc1)N1CCN(C(=O)c2nn3c(C(F)(F)F)cc(-c4ccco4)nc3c2Br)CC1,0,4,9,13,-23,34*
O=C(Nc1ccc(Cl)cc1)Nc1ccccc1NS(=O)(=O)c1cccs1,0,26*,10,1,1,17
CCC(O)C1CCN(Cc2cn(Cc3ccccc3)nc2-c2cc3ccccc3o2)CC1 (stereo unspecified),0,0,5,-7,8,28*
COc1ccc(S(=O)(=O)N(CC(=O)NCC2CCCO2)C2CCCCC2)cc1OC (stereo unspecified),4,-2,4,-7,-17,1
Cc1cccc(-n2cc(-c3ccccc3)c3c(=O)[nH]cnc32)c1,-2,-4,7,4,-5,30*
CCOC(=O)C(C)Sc1nnc2c3ccccc3n(C)c2n1 (stereo unspecified),-5,1,3,4,-1,3
Nc1ncnc(N)c1NC(=O)c1cc(Cl)c(OCc2ccccc2)c(Cl)c1,4,.,.,.,3,.
COc1ccc(C)cc1N1CC(C(=O)Nc2cccc(C(=O)NC3CC3)c2)CC1=O (stereo unspecified),-2,.,.,.,3,.
CC(=O)NC(=S)NNC(=O)COc1ccc(Br)cc1,-6,4,8,0,1,.
Cc1ccc(/C=N/OC(=O)c2nn(C)cc2Cl)cc1,4,28*,2,13,-4,0
CCCc1nc2nc(C)c(NS(=O)(=O)c3ccc(C(C)(C)C)cc3)c(=O)n2[nH]1,2,9,9,9,4,4
COc1ccc(CNC(=O)C2Cc3cc(S(=O)(=O)N4CCCC4)ccc3N2C(C)=O)c(OC)c1 (stereo unspecified),-1,4,2,-2,-6,4
Nc1ccc(O)cc1,.,.,.,.,.,38*
C=CCN1C(=O)c2ccc(C(=O)N(C)CC(=O)Nc3ccc(Br)cc3C)cc2C1=O,-1,8,1,-6,6,17
N#Cc1c(CSCC(=O)O)cc(=O)n2c1[nH]c1ccccc12,-2,2,7,3,-11,27*
N#Cc1ccsc1NC(=O)CSc1nnnn1-c1ccc(O)cc1,-1,1,3,1,-1,26*
CC1C(=O)N(Cc2cn(Cc3ccco3)nn2)CCS(=O)(=O)N1Cc1ccc(-c2ccccc2Cl)cc1 (stereo unspecified),3,.,.,.,-5,.
Cc1ccc(S(=O)(=O)n2nc(-c3cccnc3)nc2N)cc1,2,33*,0,6,6,1
CC1CCCC(NC(=O)COC(=O)c2ccc([N+](=O)[O-])s2)C1C (stereo unspecified),4,15,53*,66*,1,16
Cc1cc(F)ccc1C(O)c1ncc(-c2ccccc2C(F)(F)F)[nH]1 (stereo unspecified),-2,.,.,.,-3,.
O=C(CN1CCN(S(=O)(=O)c2ccc(Cl)cc2)CC1)c1ccc(O)c(O)c1,-3,33*,6,4,2,16
Cc1ccccc1NC(=O)CSc1ccsc1[N+](=O)[O-],1,4,14,22,-1,27*
CC(C)(C)c1ccc(OCC(=O)NCc2ccco2)c(Br)c1,-1,15,3,13,-7,28*
COc1ncnc(OC)c1NC(=O)c1ccc(F)cc1,4,1,1,4,7,-2
